Several values for one entry are separate records, joined by “and”; a condition that tells them apart may be missing. Identical values can stand only once. Results filed as inconclusive are left out. Values without a mark were called inactive. Activity calls are given as the source filed them. Unless noted, calls come from the whole dose curve; as a rule, active = well fitted curve in the direction sought with a large enough effect; inconclusive = small, poorly fitted or top-dose-only effect, or another doubt; inactive = no such curve, though single readings can be large; an effect the other way counts as inactive or inconclusive.

We go through 36 compounds from PubChem BioAssay (NCATS).

Tested on in the first test: not listed separately
Nature of the test: Cell Viability - HUV-EC-C (AID 542). Note: % is set by controls: 0 for no effect and ±100 for the full control effect; nearly all actives have a fitted effect of over 35% in size. Conditions: HUV-EC-C endothelial cell viability, qHTS; series mostly up to 92.2 µM; activity change, negative = cytotoxicity: at the top concentration. The method, boiled down: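 HUV-EC-C normal human vascular endothelial cells, 1000 cells/well, pre-incubated 5 hr at 37 °C, then exposed to compounds for 40 hr at 37 °C in complete medium. Viability measured as intracellular ATP by CellTiter-Glo luminescence; AC50 from Hill fits.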
Take `CCCC(C)(COC(N)=O)COC(=O)NC(C)C` (configuration not stated): the “activity change, negative = cytotoxicity” value is 13.1%.
On to `OCCOc1ccccc1`, for which the “activity change, negative = cytotoxicity” value was -2.13%.
For `Oc1ccc(Cl)cc1Cc1ccccc1`, the “activity change, negative = cytotoxicity” value was -1.36%.
For `c1ccc2c(c1)Nc1ccccc1S2`, the “activity change, negative = cytotoxicity” value is -6.21%.
Regarding `CCOP(=S)(OCC)Oc1cc(C)nc(C(C)C)n1`, the “activity change, negative = cytotoxicity” value was -0.225%.
Regarding `NCC(O)c1ccc(O)cc1` (configuration not stated), the “activity change, negative = cytotoxicity” value is -13.2%.
Take `CNCC(O)c1ccc(O)cc1` (configuration not stated): the “activity change, negative = cytotoxicity” value is -20.8%.
Same read-out and setting: to `Oc1ccccc1-c1ccccc1` belongs 5.76%.

Tested on in another test: not listed separately
Nature of the test: Cell Viability - H-4-II-E (AID 543). For activity change, negative = cytotoxic: % is set by controls: 0 for no effect and ±100 for the full control effect. Note: nearly all actives have a fitted effect of over 35% in size. Note: potency is the fitted concentration of half-maximal effect. Conditions: H-4-II-E rat hepatoma viability; series mostly up to 92.2 µM; activity change, negative = cytotoxic: at the top concentration. The method, boiled down:
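Rat hepatoma H-4-II-E cells (1500/well) were plated, incubated 5 hr at 37 °C, then exposed to compounds for 40 hr at 37 °C. Cellular ATP was read by CellTiter-Glo luminescence; AC50 came from Hill-equation fits of concentration-response data.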
For the compound `CCCC(C)(COC(N)=O)COC(=O)NC(C)C` (configuration not stated), the “activity change, negative = cytotoxic” value was -4.07%.
As to `OCCOc1ccccc1`, the “activity change, negative = cytotoxic” value is 2.88%.
Regarding `Clc1ccc(COC(Cn2ccnc2)c2ccc(Cl)cc2Cl)cc1` (configuration not stated), the Potency is 39.8 µM (active).
Turning to `Oc1cccc2cccnc12`, the Potency is 39.8 µM (active).
Regarding `N[C@@H](Cc1ccc(N(CCCl)CCCl)cc1)C(=O)O`, the Potency was 50.1 µM (active).
For the compound `Oc1ccc(Cl)cc1Cc1ccccc1`, the “activity change, negative = cytotoxic” value was -10.9%.
In the case of `c1ccc2c(c1)Nc1ccccc1S2`, the “activity change, negative = cytotoxic” value was -21.3%.
With `CCOP(=S)(OCC)Oc1cc(C)nc(C(C)C)n1`, the “activity change, negative = cytotoxic” value is -7.72%.
As for `NCC(O)c1ccc(O)cc1` (configuration not stated), the “activity change, negative = cytotoxic” value was -6.01%.
In the case of `CNCC(O)c1ccc(O)cc1` (configuration not stated), the “activity change, negative = cytotoxic” value was -7.78%.
For `Oc1ccccc1-c1ccccc1`, the “activity change, negative = cytotoxic” value was -4.2%.

Tested on in a further test: not listed separately
Nature of the test: Cell Viability - SH-SY5Y (AID 544).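 For viability change, negative = cytotoxic: 0% = DMSO alone and -100% = 100 µM tamoxifen.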 Note: nearly all actives have a fitted effect of over 55% in size. Note: potency is the fitted concentration of half-maximal effect. As to conditions: SH-SY5Y neuroblastoma cell viability; viability change, negative = cytotoxic: at 92.2 µM (top of the series). The method, boiled down: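 Human neuroblastoma SH-SY5Y cells (1500/well) in complete medium were exposed to compounds for 40 hr at 37 °C; intracellular ATP was then quantified by CellTiter-Glo luminescence after 20 min at room temperature. AC50 came from Hill-equation concentration-response fits.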
For `CCCC(C)(COC(N)=O)COC(=O)NC(C)C` (configuration not stated), the viability change, negative = cytotoxic was 1.5%.
On to `OCCOc1ccccc1`, for which the viability change, negative = cytotoxic is -18.2%.
On to `Clc1ccc(COC(Cn2ccnc2)c2ccc(Cl)cc2Cl)cc1` (configuration not stated), for which the viability change, negative = cytotoxic is -84.8% (active).
The same measure, in the same setting: in the case of `C[C@]12C/C(=C/O)C(=O)C[C@@H]1CC[C@@H]1[C@@H]2CC[C@@]2(C)[C@H]1CC[C@]2(C)O` it was -95.9% (active).
For the compound `Oc1cccc2cccnc12`, the Potency was 3.98 µM (active).
For `N[C@@H](Cc1ccc(N(CCCl)CCCl)cc1)C(=O)O`, the Potency is 0.251 µM (active).
Consider `c1ccc2c(c1)Nc1ccccc1S2`, for which the viability change, negative = cytotoxic is -26%.
Consider `CCOP(=S)(OCC)Oc1cc(C)nc(C(C)C)n1`, for which the viability change, negative = cytotoxic is -9.46%.
`NCC(O)c1ccc(O)cc1` (configuration not stated): the viability change, negative = cytotoxic is -12.1%.
Regarding `CNCC(O)c1ccc(O)cc1` (configuration not stated), the viability change, negative = cytotoxic was -15.7%.
Take `Oc1ccccc1-c1ccccc1`: the viability change, negative = cytotoxic is -9.19%.

Tested on in the next test: not listed separately
Nature of the test: Cell Viability - Renal Proximal Tubule (AID 545).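 Note: 0% = DMSO only and -100% = 100 µM tamoxifen; nearly all actives have a fitted effect of over 40% in size.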 As to conditions: renal proximal tubule cells viability; at 91.7 µM (top of the series) unless noted. The method, boiled down:
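Luminescent ATP signal (CellTiter-Glo) served as the viability read-out after 40 hr compound exposure of freshly isolated rat proximal tubule cells at 37 °C. Concentration-dependent ATP loss was fitted with the Hill equation to give AC50.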
In the case of `CCCC(C)(COC(N)=O)COC(=O)NC(C)C` (configuration not stated), the activity change, negative = cytotoxicity is 4.58%.
On to `OCCOc1ccccc1`, for which the activity change, negative = cytotoxicity was -6.83%.
Still for that read-out and setting: in the case of `Clc1ccc(COC(Cn2ccnc2)c2ccc(Cl)cc2Cl)cc1` (configuration not stated) it was -83.1% (active); in that of `C[C@]12C/C(=C/O)C(=O)C[C@@H]1CC[C@@H]1[C@@H]2CC[C@@]2(C)[C@H]1CC[C@]2(C)O`, -89.1% (active).
Regarding `Oc1cccc2cccnc12`, the activity change, negative = cytotoxicity was -13.9% and -16.1%.
Same read-out and setting: to `N[C@@H](Cc1ccc(N(CCCl)CCCl)cc1)C(=O)O` belongs -104% (active); to `Oc1ccc(Cl)cc1Cc1ccccc1`, -8.93%.
As for `c1ccc2c(c1)Nc1ccccc1S2`, the activity change, negative = cytotoxicity was -25%.
Turning to `CCOP(=S)(OCC)Oc1cc(C)nc(C(C)C)n1`, the activity change, negative = cytotoxicity is -3.55%.
For the compound `NCC(O)c1ccc(O)cc1` (configuration not stated), the activity change, negative = cytotoxicity is -6.15%.
The same measure, in the same setting: in the case of `CNCC(O)c1ccc(O)cc1` (configuration not stated) it was -6.79%; in that of `Oc1ccccc1-c1ccccc1`, -16.3% [at 91.7 µM, primary cells of rat origin].

Tested on in a further test: not listed separately
Nature of the test: Cell Viability - Mesenchymal (AID 546).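 Note: cells exposed to compound for 40 hours before reading; 0% = DMSO only and -100% = 100 µM tamoxifen.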 As to conditions: mesenchymal cells viability, qHTS; series mostly up to 91.7 µM; activity change, negative = cytotoxicity: at the top concentration. The method, boiled down: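 AC50 values reflect the drop in intracellular ATP in a human kidney mesenchymal line derived from normal glomeruli. Treatment lasts 40 hr at 37 °C in complete medium, and the signal comes from CellTiter-Glo luminescence.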
Background: In qHTS, concentration-response curves come from the screen itself.
For `CCCC(C)(COC(N)=O)COC(=O)NC(C)C` (configuration not stated), the “activity change, negative = cytotoxicity” value was 1.22%.
For `OCCOc1ccccc1`, the “activity change, negative = cytotoxicity” value is -9.62%.
Still for that read-out and setting: to `C[C@]12C/C(=C/O)C(=O)C[C@@H]1CC[C@@H]1[C@@H]2CC[C@@]2(C)[C@H]1CC[C@]2(C)O` belongs -14.5%.
As to `Oc1cccc2cccnc12`, the result was inactive.
With `Oc1ccc(Cl)cc1Cc1ccccc1`, the “activity change, negative = cytotoxicity” value was 8.64%.
The same measure, in the same setting: in the case of `c1ccc2c(c1)Nc1ccccc1S2` it was -10.3%; in that of `CCOP(=S)(OCC)Oc1cc(C)nc(C(C)C)n1`, 1.86%; in that of `NCC(O)c1ccc(O)cc1` (configuration not stated), -3.85%.
Take `CNCC(O)c1ccc(O)cc1` (configuration not stated): the “activity change, negative = cytotoxicity” value is -9.03%.
The same measure, in the same setting: in the case of `Oc1ccccc1-c1ccccc1` it was 1.01%.

In a further test the target is 3',5'-cyclic-AMP phosphodiesterase 4B (Homo sapiens) (UniProt Q07343). Nature of the test: qHTS Assay for Inhibitors of PDE-IV (AID 607; active = well fitted activation curve with a large enough effect in the main read-out, with a control signal flat, not every such curve was filed as active; note: % of control where 0% means no effect). Conditions: HEK293 ACTOne CNG channel cells, membrane potential fluorescence; series mostly up to 22.9 µM; activation (PDE inhibition): at the top concentration. The method, boiled down: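 ACTOne HEK293 cells carry a modified cAMP-gated CNG channel and express endogenous PDE4; plated 1000 cells/well, compounds up to 22.9 uM final. Membrane-potential dye fluorescence (ex 535/em 590) was read; parental cells received 10 uM forskolin + 100 uM RO 20-1724.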
Sequence of 3',5'-cyclic-AMP phosphodiesterase 4B (Homo sapiens) (Q07343 whole entry, looked up): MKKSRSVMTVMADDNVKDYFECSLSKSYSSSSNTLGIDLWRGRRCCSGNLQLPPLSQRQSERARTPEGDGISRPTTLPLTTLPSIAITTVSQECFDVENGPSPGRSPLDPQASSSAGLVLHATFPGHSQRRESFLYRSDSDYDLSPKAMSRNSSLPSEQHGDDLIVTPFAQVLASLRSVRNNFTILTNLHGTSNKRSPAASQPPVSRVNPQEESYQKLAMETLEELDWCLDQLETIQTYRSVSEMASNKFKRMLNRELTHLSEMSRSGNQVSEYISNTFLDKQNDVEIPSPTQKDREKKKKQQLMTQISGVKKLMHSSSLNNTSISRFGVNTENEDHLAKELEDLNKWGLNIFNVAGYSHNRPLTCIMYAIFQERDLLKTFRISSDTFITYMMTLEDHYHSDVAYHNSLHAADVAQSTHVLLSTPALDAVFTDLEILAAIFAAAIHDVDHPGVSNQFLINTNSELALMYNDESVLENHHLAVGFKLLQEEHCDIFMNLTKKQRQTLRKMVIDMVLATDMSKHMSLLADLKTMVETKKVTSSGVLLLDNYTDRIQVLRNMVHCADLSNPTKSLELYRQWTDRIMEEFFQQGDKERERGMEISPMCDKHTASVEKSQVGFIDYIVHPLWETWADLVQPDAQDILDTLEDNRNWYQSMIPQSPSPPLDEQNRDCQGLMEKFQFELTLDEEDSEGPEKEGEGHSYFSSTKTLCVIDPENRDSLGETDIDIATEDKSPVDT
Consider `N#CC(C#N)=Cc1ccc(O)c(O)c1`, for which the outcome was inactive.
Consider `CCN(CC)C(=O)N[C@@H]1C=C2c3cccc4[nH]cc(c34)C[C@@H]2N(C)C1`, for which the call was inactive.
As for `CCCN1CCC[C@@H]2Cc3nc(N)ncc3C[C@H]21`, the “activation (PDE inhibition)” value was 6.55%.
Consider `O=c1[nH]c2ccccc2n1C1CCN(CCCC(c2ccc(F)cc2)c2ccc(F)cc2)CC1`, for which the compound was called inactive.
In the case of `COc1ccccc1N1CCNCC1`, the “activation (PDE inhibition)” value was -3.68%.
With `c1ccc(C2CC2)c(OCC2=NCCN2)c1`, the compound was classed as inactive.
Consider `Fc1ccc(C(OCCN2CCN(CCCc3ccccc3)CC2)c2ccc(F)cc2)cc1`, for which the compound was called inactive.
With `CCCN1CCC[C@@H]2Cc3[nH]ncc3C[C@H]21`, the result was inactive.
Take `Cc1ccc(S(=O)(=O)N[C@@H](CCCCN)C(=O)CCl)cc1`: the “activation (PDE inhibition)” value is -1.13%.
Turning to `CCn1cc(C(=O)O)c(=O)c2ccc(C)nc21`, the “activation (PDE inhibition)” value is 24.1%.
In the case of `C#CCN(C)[C@H](C)Cc1ccccc1`, the “activation (PDE inhibition)” value is 10.7%.
Still for that read-out and setting: to `COC1(CS(=O)c2ccccc2)CCN(CCc2c[nH]c3ccc(F)cc23)CC1` (configuration not stated) belongs 26.5%.
`O=P1(NCCCl)OCCCN1CCCl` (configuration not stated): the “activation (PDE inhibition)” value was 3.78%.
Turning to `O=c1[nH]c2ccccc2n1CCCN1CCC(n2c(=O)[nH]c3cc(Cl)ccc32)CC1`, the compound was classed as inactive.
Take `NP(N)(=O)NC(=O)c1ccc(F)cc1`: the “activation (PDE inhibition)” value was 17%.
Same read-out and setting: to `N[C@@H]1C[C@H]1c1ccccc1` belongs 12.1%; to `Oc1cccc2cccnc12`, 12%.
As for `Clc1cccc(N2CCNCC2)c1`, the outcome was inactive.
For `Cc1ncc(CNC(=O)N(CCCl)N=O)c(N)n1`, the “activation (PDE inhibition)” value was -11.2%.
Regarding `NCC1(CC(=O)O)CCCCC1`, the call was inactive.
With `O=[N+]([O-])c1cc([As](=O)(O)O)ccc1O`, the “activation (PDE inhibition)” value was 4.46%.
For the compound `NN=C(N)N`, the compound was called inactive.
With `Cc1cccc(C)c1NC1=NCCCS1`, the call was inactive.
Consider `Nc1ccncc1`, for which the outcome was inactive.
With `C=C(C)[C@H]1Cc2c(ccc3c2O[C@@H]2COc4cc(OC)c(OC)cc4[C@@H]2C3=O)O1`, the “activation (PDE inhibition)” value is 23%.
